A selection: hits, their analogues and other compounds. The true share with any hit is near 1.4%.
IL1B cytotox – toxic to HUVEC cells under IL-1B stimulation. HUVEC cell count loss, Hoechst imaging, IL-1B stimulated. cell count reduction, % at 2 µM. hit rate 0.41% among 94,000;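 active = cell count reduction more than 3 SD above the screen-wide mean, cut at about 70% in these data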;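 also: normalized per plate to untreated control cells as the no-loss baseline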
INS promoter inh – TRM-6 insulin promoter activity inhibition; TRM-6 cells (human fetal islet line), insulin promoter-eGFP reporter, imaging; reporter expression induced with tamoxifen; inhibition, % at 2 µM; hit rate 0.9% among 130,000; AID 1273;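 active = inhibition above the mean plus 3 SD, with well images judged a real hit on visual review, cut at about 60% in these data, passing the limit was not always enough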
NFkB transloc pot – enhances IL-1B driven NFkB nuclear translocation; activation, % at 2 µM; AID 819; hit rate 0.3% among 94,000; HUVEC IL-1B NFkB p65 nuclear translocation imaging;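 active = activation above 40%, about the mean plus 3 SD, also judged a hit on visual image review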;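 also: percent activation is computed from the nuclear over cytoplasmic p65 intensity ratio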
IL1B NFkB inh – blocks IL-1B driven NFkB nuclear translocation in HUVEC cells; HUVEC IL-1B NFkB p65 nuclear translocation imaging; inhibition, % at 2 µM; hit rate 0.43% among 94,000;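 active = inhibition above about 30% together with a positive call from visual inspection of the well image, limit read from the data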;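 also: nuclear over cytoplasmic p65 intensity ratio measured by imaging; 0% = IL-1B stimulated DMSO wells and 100% = unstimulated DMSO wells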
Active calls of the source: *; u = inconclusive; x = no result given; ! = not confirmed by another sample.

SMILES	IL1B cytotox	INS promoter inh	NFkB transloc pot	IL1B NFkB inh
COc1ccc(-c2cn[nH]c2N)c(OC)c1	-19	84*	0	0
CCOc1ccc(N(C(=O)C2CCCO2)C2C=CS(=O)(=O)C2)cc1 (stereo not given)	x	-52	x	x
NC(=O)/C=C\C(=O)Nc1cccc(C(F)(F)F)c1	84*	37	-94	-30
COC(=O)c1ccccc1NC(=O)C1CC(=O)N(c2ccc(F)cc2)C1 (stereo not given)	8	71*	-15	15
O=C(CC1SC2=NCCN2C1=O)Nc1ccc(Cl)cc1 (stereo not given)	-8	77*	-8	8
COCCn1c(C)cc(C(=O)CSc2cc(C)c3ccc(OC)cc3n2)c1C	x	-15	x	x
CNc1ccc(/C=C(\CCC(=O)O)c2nc3ccccc3s2)cc1[N+](=O)[O-]	x	-38	x	x
CC1=C(C(=O)OCc2ccc(C)cc2)C(c2ccc(O)c([N+](=O)[O-])c2)NC(=O)N1 (stereo not given)	x	89*	x	x
CCOC(=O)C1C(=O)Nc2nc(C)nn2C1c1ccccc1 (stereo not given)	10	x	84*	-84
Cc1nc2ccc(NC(=O)c3cc(S(=O)(=O)N4CCOCC4)ccc3C)cc2s1	7	-20	8	-8
O=C(NCC1CCCO1)c1ccc(C(=O)NCC2CCCO2)cc1 (stereo not given)	-17	16	15	-15
CCOC(=O)c1cc2c(=O)n3ccccc3nc2n(CCCOC)c1=NC(=O)c1cccnc1	0	-8	44*	-44
COc1ccc(OC)c(N(CC(=O)Nc2cccnc2)S(=O)(=O)c2ccc(OC)c(OC)c2)c1	90*	-236	-91	91*
Cc1ccc(-c2cc(-c3nnc(SCC(=O)NCC(C)C)n3N)c3ccccc3n2)cc1	-2	45	43*	-43
CCN1C(=O)N(CC)C2C1N(CO)C(=O)N2CO (stereo not given)	x	8	x	x
CC1=CC(C)C2(COC(=O)Nc3ccccc3)COC(C)C1C2C (stereo not given)	x	-36	x	x
Cc1ccc(-n2c(O)c(C=NC3CCS(=O)(=O)C3)c3ccccc3c2=O)cc1C (stereo not given)	39	-14	43*	-43
COc1ccc(N(C)S(=O)(=O)c2cccc(C(=O)NC3CCCCCC3)c2)cc1	x	-14	x	x
O=S(=O)([N-]c1nc2ccccc2nc1-[n+]1ccc(-c2ccncc2)cc1)c1ccccc1	x	8	x	x
COc1ccc(-c2nc3ccccc3[nH]2)cc1	2	94*	-5	5
O=C(Oc1c(Cl)cc(Cl)c2cccnc12)c1ccco1	-15	68*	-2	2
COc1ccc(C2CC(=O)C=C(NCCC(C)C)C2)cc1 (stereo not given)	-9	0	52*	-52
CC1(C)OC(=O)C(=CNn2cnc3ccccc3c2=O)C(=O)O1	-81	82*	-19	19
CC(C(=O)Nc1cc([N+](=O)[O-])ccc1Cl)N1CCN(c2ccc(O)cc2)CC1 (stereo not given)	x	72*	x	x
CCOc1cc(C)c(C(C)C)cc1S(=O)(=O)n1ccc(C)n1	-44	82*	3	-3
SMILES	IL1B cytotox	INS promoter inh	NFkB transloc pot	IL1B NFkB inh
Cc1ccc2c(C)ccc(O)c2n1	76*	-12	-1	1
CC(C)CC(C(=O)N1CCOCC1)N1Cc2ccccc2C1=O (stereo not given)	x	-13	x	x
COc1ccc(NC(=O)C2CCCCN2N)cc1OC (stereo not given)	-38	-295	41*	-41
Cc1ccc(Cc2nnc3n(-c4cccc(C)c4)nc(C(=O)c4ccccc4)n3c2=O)cc1	-2	-25	14	-14
Cc1ccc(S(=O)(=O)NCCC(=O)Nc2cccc(Cl)c2)cc1	x	-57	x	x
CCOC(=O)C(C(=O)Nc1ccccc1C)C1CCCCC1 (stereo not given)	-4	-39	0	0
CS(=O)(=O)NCc1nnc(SCC(=O)NC2CCCCC2)n1-c1ccc(F)cc1	20	-5	-3	3
Cc1c(C(=O)NCCc2ccccc2)oc2ccc(S(=O)(=O)N3CCC4(CC3)OCCO4)cc12	8	-63	-10	10
Clc1ccc(-n2cnnn2)cc1	2	-67	3	-3
COc1cc(S(=O)(=O)N2CCCCC2)ccc1NC(=O)c1ccccc1Cl	-36	-86	-47	47*
Cn1c(=O)c2c(nc(NCc3ccc4c(c3)OCO4)n2Cc2ccc(F)cc2)n(C)c1=O	-29	22	-44	44*
CN1CCN(C(=S)NC(=O)c2ccc(C(C)(C)C)cc2)CC1	x	67*	x	x
COC(=O)c1c(N2C(=O)[C@H]3[C@@H](C2=O)[C@]2(C(=O)Nc4ccc(C)cc42)N2CCC[C@@H]32)sc(C)c1C	x	-75	x	x
Cc1cc(C)nc(N(C#N)CN2C(=O)c3ccccc3C2=O)n1	-17	x	u	-42
CCC1CCCCN1C(=O)CSc1nnc(-c2ccco2)o1 (stereo not given)	16	86*	2	-2
O=C(CCN1CCc2ccccc2C(c2ccccc2)C1)c1ccc2c(c1)OCCO2 (stereo not given)	-117	31	-34	34*
O=c1c(Cc2ccc(Cl)cc2Cl)c(O)ccn1CCCN1CCOCC1	x	5	x	x
C[C@H]1O[C@@H](O[C@H]2[C@@H](O)C[C@H](O[C@H]3[C@@H](O)C[C@H](O[C@H]4CC[C@@]5(C)[C@H](CC[C@@H]6[C@@H]5C[C@@H](O)[C@]5(C)[C@@H](C7=CC(=O)OC7)CC[C@]65O)C4)O[C@@H]3C)O[C@@H]2C)C[C@H](O)[C@@H]1O	x	100*	x	x
CCc1nc(C)cc(N)c1OCc1ccccc1	-9	x	-21	21
CC(C)CC(=O)NC(NC(=S)Nc1sc2c(c1C#N)CCCC2)C(Cl)(Cl)Cl (stereo not given)	-100	13	6	-6
O=C(CCc1nc2ccccc2[nH]1)Nc1ccc2c(c1)OCO2	0	72	-43	44*
Cc1cccc(Nc2nc(N)nc(CN3CCC(C)CC3)n2)c1C	-20	100*	1	-2
CC(C)(C)NC(=O)C1N(c2cccnc2)C(=O)C2C(C(=O)Nc3ccccc3F)C3(C)C=CC21O3 (stereo not given)	12	x	5	-5
CCOc1ccc(OCC)c(NC(=O)c2ccc(CNc3c(N4CCOCC4)c(=O)c3=O)cc2)c1	-3	x	70*	-70
CCC(Oc1nc2ccccc2nc1-c1ccccc1NC(C)=O)C(=O)c1ccccc1 (stereo not given)	-10	-20	2	-14
SMILES	IL1B cytotox	INS promoter inh	NFkB transloc pot	IL1B NFkB inh
CCOC(=O)CSc1nc(C)c2ccccc2n1	8	79*	-9	9
CC(C)CN1C(=O)c2ccccc2C1(O)Cc1ccccc1 (stereo not given)	-19	-66	1	-1
Cc1ccc2nc3c(c(N)c2c1)CCN3c1ccccc1	11	x	0	0
CC(C)CCC(C)N=Cc1c(O)n(Cc2ccccc2)c(=O)c2ccccc12 (stereo not given)	-11	46	1	-1
O=C(Nc1ccsc1C(=O)N1CCCC1)c1ccccc1	x	91*	x	x
Clc1ccc2c(NCc3ccco3)ncnc2c1	-8	79*	-4	4
Cc1ccc(C)c(OCCCCn2ccnc2)c1	x	-23	x	x
O=C(Nc1cccnc1)Nc1ccccc1Cl	-8	x	-6	6
O=C1CCCN1CCCNc1ncnc2c1[nH]c1ccc(Cl)cc12	21	81*	24	-24
COc1ccc2nc(C)cc(SCC(=O)O)c2c1	18	-7	-1	40*!
CCc1ccc2c(c1)c(N=NC1=NC(=O)CS1)c(O)n2C	19	79*	-5	5
Clc1cccc(/C=N\Nc2nccs2)c1	7	14	-1	1
c1ccc(Cc2nnc3sc(-c4cccnc4)nn23)cc1	91*	-39	12	-12
CC(C)CNC(=O)c1cccc(NC(=O)Cc2ccc(Cl)cc2)c1	x	25	x	x
CCCn1c(=O)c(C(=O)NCc2cccnc2)c(O)c2ccccc21	-18	-18	6	-6
O=C(NCCCn1ccnc1)c1cc([N+](=O)[O-])cc([N+](=O)[O-])c1	x	73*	x	x
